From PubChem BioAssay (EPA / NIEHS)
Inconclusive results are not listed. The source made the active and inactive calls. How the source made its calls, unless noted: active means hit-call score of the fitted dose curve at least 0.9, where 1 is the maximum; inactive means score below 0.9.

Legend:
[1] = ATG_NFI_CIS: Attagene CIS-FACTORIAL HepG2 Assay for human Nuclear Factor I (NFI) (AID 2282989); conditions: HepG2 cis-regulatory reporter, NFI response element transcription; actives raise or lower the signal
Summary of the method: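 HepG2 cells transiently transfected with cis-element-driven multiplexed reporter transcription units, dosed for 24 h. Reporter mRNA quantified by RT-PCR, fluorescent labelling, HpaI digestion and capillary electrophoresis; bidirectional fit versus DMSO baseline.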

[2] = biological target: Myc proto-oncogene protein (Homo sapiens) (UniProt P01106); assay: ATG_Myc_CIS: Attagene CIS-FACTORIAL HepG2 Assay for human Myelocytomatosis (Myc) Proto-Oncogene Transcription Factor (AID 2282990); conditions: HepG2, Attagene cis-reporter transcription factor activity; actives raise or lower the signal
Summary of the method: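 HepG2 cells transiently transfected with multiple cis-promoter-driven reporter transcription units, so endogenous TF activity is read. After 24 h compound exposure, reporter mRNA was quantified by RT-PCR, 6-FAM labelling, HpaI digestion and capillary electrophoresis; bidirectional fit versus DMSO.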

[3] = ATG_NF_kB_CIS: Attagene CIS-FACTORIAL HepG2 Assay for human Nuclear Factor Kappa B (NF-kB) (AID 2282991); conditions: HepG2 Attagene cis-factorial NF-kB reporter mRNA; actives raise or lower the signal
Summary of the method: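 HepG2 cells transiently transfected with multiplexed cis-element reporter units measuring endogenous transcription factor activity; reporter mRNA read 24 h after dosing by RT-PCR, fluorescent labelling, HpaI digestion and capillary electrophoresis. Bidirectional fit against DMSO baseline.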

[4] = ATG_NRF2_ARE_CIS: Attagene CIS-FACTORIAL HepG2 Assay for human Nuclear Factor Erythroid 2 Related Factor 2 (NFR2) response to Antioxidant Response Elements (ARE) (AID 2282992); conditions: HepG2 Attagene ARE/NRF2 reporter, transcription factor activity; actives raise or lower the signal;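 on AC50: reporter mRNA level measured by RT-PCR and capillary electrophoresis fluorescence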
Summary of the method: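 Transient MRTU transfection of HepG2; 24 h compound exposure; TriZol RNA, RT with oligo(dT), PCR, 6-FAM primer extension, HpaI cut, CE. Bidirectional fit vs DMSO.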

[5] = ATG_Oct_MLP_CIS: Attagene CIS-FACTORIAL HepG2 Assay for human Octamer-Binding Transcription Factor (Oct) (AID 2282993); conditions: HepG2 Attagene cis-factorial Oct reporter, mRNA; actives raise or lower the signal
Summary of the method: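 HepG2 cells transiently transfected with cis-promoter-driven multiplexed reporter transcription units, dosed for 24 h. Reporter mRNA quantified by RT-PCR, fluorescent labelling, HpaI digestion and capillary electrophoresis; bidirectional fits versus DMSO baseline.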

[6] = biological target: Cellular tumor antigen p53 (Homo sapiens) (UniProt P04637); assay: ATG_p53_CIS: Attagene CIS-FACTORIAL HepG2 Assay for human p53 Transcription Factor (AID 2282994); conditions: HepG2 p53 cis-element reporter, Attagene mRNA; actives raise or lower the signal
Summary of the method: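 HepG2, transient MRTU transfection (cis promoter elements, endogenous TFs); 24 h dosing; RNA isolation, RT-PCR, 6-FAM primer extension, HpaI digest, CE fluorescence; bidirectional fit vs DMSO.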

[7] = biological target: human Peroxisome Proliferator-activated Receptor alpha (PPARa), PPARA (gene 5465) (UniProt Q07869); assay: ATG_PPARa_TRANS: Attagene TRANS-FACTORIAL HepG2 Assay for human Peroxisome Proliferator-activated Receptor alpha (PPARa) (AID 2283001; active means hit-call score of the fitted dose curve at least 0.9, where 1 is the maximum)
Summary of the method: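 Gain-of-signal endpoint: reporter mRNA induction relative to DMSO, detected by fluorescent RT-PCR and capillary electrophoresis. HepG2 cells transiently carried GAL4-UAS-driven reporter units plus NR-Gal4 fusion; exposure lasted 24 h.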

[8] = biological target: Retinoic acid receptor alpha (Homo sapiens) (UniProt P10276); assay: ATG_RARa_TRANS: Attagene TRANS-FACTORIAL HepG2 Assay for human Retinoic Acid Receptor alpha (RARa) (AID 2283005; active means hit-call score of the fitted dose curve at least 0.9, where 1 is the maximum)
Summary of the method: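 HepG2 cells transiently transfected with multiple reporter units expressing chimeric RARα-GAL4 fusion, with GAL4-UAS-driven reporters. After 24 h compound exposure, reporter mRNA induction quantified by RT-PCR and capillary electrophoresis with fluorescent labeling; gain-of-signal fitted relative to DMSO control.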

[9] = biological target: Nuclear receptor subfamily 1 group I member 2 (Homo sapiens) (UniProt O75469); assay: ATG_PXR_TRANS: Attagene TRANS-FACTORIAL HepG2 Assay for human Pregnane X Receptor (PXR) (AID 2283008; active means hit-call score of the fitted dose curve at least 0.9, where 1 is the maximum)
Summary of the method: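 Read-out is fluorescence of labelled reporter cDNA fragments separated by capillary electrophoresis after RT-PCR and HpaI digestion. Source: HepG2 cells carrying PXR-GAL4/UAS reporter constructs, treated 24 h; activity fitted upward relative to DMSO.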

[10] = biological target: human Retinoic Acid Receptor beta (RARb), RARB (gene 5915) (UniProt P10826); assay: ATG_RARb_TRANS: Attagene TRANS-FACTORIAL HepG2 Assay for human Retinoic Acid Receptor beta (AID 2283004; active means hit-call score of the fitted dose curve at least 0.9, where 1 is the maximum)
Summary of the method: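 HepG2, transient MRTU transfection, NR–Gal4 chimera, 24 h treatment; RT-PCR plus CE fluorescence detection of reporter mRNA; gain of signal vs DMSO.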

[11] = biological target: human Retinoic Acid Receptor gamma (RARg), RARG (gene 5916) (UniProt P13631); assay: ATG_RARg_TRANS: Attagene TRANS-FACTORIAL HepG2 Assay for human Retinoic Acid Receptor gamma (RARg) (AID 2283009; active means hit-call score of the fitted dose curve at least 0.9, where 1 is the maximum)
Summary of the method: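 Transient transfection of HepG2 with multi-reporter constructs, then 24 h chemical treatment. Total RNA isolated, reverse-transcribed, PCR-amplified, fluorescently labelled and resolved by capillary electrophoresis; activity scored as mRNA induction versus DMSO.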

[12] = biological target: Peroxisome proliferator-activated receptor gamma (Homo sapiens) (UniProt P37231); assay: ATG_PPARg_TRANS: Attagene TRANS-FACTORIAL HepG2 Assay for human Peroxisome Proliferator-activated Receptor-gamma (PPARg) (AID 2283007; active means hit-call score of the fitted dose curve at least 0.9, where 1 is the maximum)
Summary of the method: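 HepG2 cells transiently transfected with multiplexed GAL4-UAS reporter units and exogenous chimeric NR-Gal4 proteins; reporter mRNA quantified after 24 h compound exposure by RT-PCR, fluorescent labelling, HpaI digestion and capillary electrophoresis; gain-of-signal fitted versus DMSO baseline.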

[13] = biological target: human Peroxisome Proliferator-activated Receptor delta (PPARd), PPARD (gene 5467) (UniProt Q03181); assay: ATG_PPARd_TRANS: Attagene TRANS-FACTORIAL HepG2 Assay for human Peroxisome Proliferator-activated Receptor delta (PPARd) (AID 2283002; active means hit-call score of the fitted dose curve at least 0.9, where 1 is the maximum)
Summary of the method: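 HepG2 cells transiently transfected with multiplexed GAL4-UAS reporter units and exogenous chimeric NR-Gal4 proteins; 24 h compound exposure. Reporter mRNA measured by RT-PCR, 6-FAM labelling, HpaI digestion and capillary electrophoresis; gain of signal versus DMSO.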

[14] = BSK_3C_TissueFactor: BioMAP Diversity Plus: 3C Assay for Tissue Factor Biomarker Activity (AID 2282997); conditions: BioMAP 3C HUVEC, tissue factor biomarker readout; actives raise or lower the signal
Summary of the method: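 Values derive from bidirectional curve fitting against DMSO of Tissue Factor ELISA signals, taken 24 h after dosing primary human umbilical vein endothelial cells.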

[15] = BSK_3C_uPAR: BioMAP Diversity Plus: 3C Assay for Urokinase-type plasminogen activator receptor (uPAR) Biomarker Activity (AID 2282998); conditions: BioMAP 3C HUVEC, uPAR biomarker ELISA; actives raise or lower the signal
Summary of the method: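 Human umbilical vein endothelial primary cells were exposed to test chemical for 24 h. Cell-surface uPAR was then quantified by ELISA, and responses were fitted bidirectionally against DMSO as negative control and baseline.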

[16] = BSK_3C_VCAM1: BioMAP Diversity Plus: 3C Assay for Vascular cell adhesion molecule 1 (VCAM1) Biomarker Activity (AID 2282999); conditions: BioMAP 3C HUVEC, VCAM1 ELISA, cytokine-stimulated; actives raise or lower the signal
Summary of the method: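 Human umbilical vein endothelial cells were dosed with compound for 24 h, after which cell-surface VCAM-1 was quantified by ELISA. Bidirectional curve fitting used DMSO as negative control and activity baseline.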

[17] = BSK_4H_Eotaxin3: BioMAP Diversity Plus: 4H Assay for Eotaxin 3 Biomarker Activity (AID 2283000); conditions: primary human endothelial cells (HUVEC); actives raise or lower the signal;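 further: CCL26 protein level quantified by ELISA in parallel with SRB cytotoxicity check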
Summary of the method: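 Endothelial primary cells (human umbilical vein) exposed to compound for 24 h. ELISA detection of Eotaxin-3.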

[18] = BSK_3C_Proliferation: Cell Proliferation Assessment in the BioMAP Diversity Plus: 3C Assay (AID 2283006); conditions: primary human endothelial cells (HUVEC)
Summary of the method: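 Read-out is total protein by SRB absorbance at 560 nm, taken as a proxy for relative cell number. Primary human umbilical vein endothelium cultured below confluence was dosed for 48 h, TCA-fixed and SRB-stained; curves were fitted bidirectionally versus DMSO.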

Measured: AC50

Chain of human Peroxisome Proliferator-activated Receptor delta (PPARd), PPARD (gene 5467) (Q03181 whole entry, looked up, the tested form may be a part): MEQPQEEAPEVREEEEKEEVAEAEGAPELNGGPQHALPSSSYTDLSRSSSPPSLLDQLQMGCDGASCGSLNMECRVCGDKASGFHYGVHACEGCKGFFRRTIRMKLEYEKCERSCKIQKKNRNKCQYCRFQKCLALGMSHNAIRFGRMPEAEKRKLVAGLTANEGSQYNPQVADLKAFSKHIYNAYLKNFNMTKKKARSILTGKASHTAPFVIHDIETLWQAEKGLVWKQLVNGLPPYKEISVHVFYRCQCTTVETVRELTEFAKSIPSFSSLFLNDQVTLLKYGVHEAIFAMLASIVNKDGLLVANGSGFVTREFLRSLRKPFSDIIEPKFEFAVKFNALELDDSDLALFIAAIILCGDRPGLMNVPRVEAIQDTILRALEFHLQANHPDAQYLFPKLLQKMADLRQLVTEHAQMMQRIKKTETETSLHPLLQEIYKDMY
Chain of Peroxisome proliferator-activated receptor gamma (Homo sapiens) (P37231 whole entry, looked up, the tested form may be a part): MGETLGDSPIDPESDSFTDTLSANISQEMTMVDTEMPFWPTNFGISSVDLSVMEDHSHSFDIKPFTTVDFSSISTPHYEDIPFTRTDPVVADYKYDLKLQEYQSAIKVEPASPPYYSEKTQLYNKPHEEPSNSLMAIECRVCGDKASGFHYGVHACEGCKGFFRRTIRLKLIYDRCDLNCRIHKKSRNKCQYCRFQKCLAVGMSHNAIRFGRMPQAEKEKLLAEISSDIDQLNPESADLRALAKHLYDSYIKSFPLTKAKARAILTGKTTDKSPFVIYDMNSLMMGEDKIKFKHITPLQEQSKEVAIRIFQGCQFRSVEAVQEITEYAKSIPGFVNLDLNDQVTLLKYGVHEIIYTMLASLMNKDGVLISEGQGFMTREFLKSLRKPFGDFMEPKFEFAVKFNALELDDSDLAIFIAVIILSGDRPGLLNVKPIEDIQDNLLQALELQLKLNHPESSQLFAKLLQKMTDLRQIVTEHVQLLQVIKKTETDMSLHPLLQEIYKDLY
Chain of Retinoic acid receptor alpha (Homo sapiens) (P10276 whole entry, looked up, the tested form may be a part): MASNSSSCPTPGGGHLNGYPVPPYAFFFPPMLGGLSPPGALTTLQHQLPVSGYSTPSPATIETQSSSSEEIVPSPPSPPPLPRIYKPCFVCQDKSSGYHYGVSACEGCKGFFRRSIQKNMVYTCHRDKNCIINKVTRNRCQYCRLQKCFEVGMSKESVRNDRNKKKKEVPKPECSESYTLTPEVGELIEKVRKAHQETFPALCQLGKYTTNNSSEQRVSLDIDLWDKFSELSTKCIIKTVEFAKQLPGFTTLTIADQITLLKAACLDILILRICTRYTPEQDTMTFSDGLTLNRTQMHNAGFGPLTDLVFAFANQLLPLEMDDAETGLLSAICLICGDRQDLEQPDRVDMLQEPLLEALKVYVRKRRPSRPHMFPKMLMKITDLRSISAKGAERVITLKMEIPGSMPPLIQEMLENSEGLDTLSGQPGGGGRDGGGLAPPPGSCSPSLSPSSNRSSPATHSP
Chain of human Peroxisome Proliferator-activated Receptor alpha (PPARa), PPARA (gene 5465) (Q07869 whole entry, looked up, the tested form may be a part): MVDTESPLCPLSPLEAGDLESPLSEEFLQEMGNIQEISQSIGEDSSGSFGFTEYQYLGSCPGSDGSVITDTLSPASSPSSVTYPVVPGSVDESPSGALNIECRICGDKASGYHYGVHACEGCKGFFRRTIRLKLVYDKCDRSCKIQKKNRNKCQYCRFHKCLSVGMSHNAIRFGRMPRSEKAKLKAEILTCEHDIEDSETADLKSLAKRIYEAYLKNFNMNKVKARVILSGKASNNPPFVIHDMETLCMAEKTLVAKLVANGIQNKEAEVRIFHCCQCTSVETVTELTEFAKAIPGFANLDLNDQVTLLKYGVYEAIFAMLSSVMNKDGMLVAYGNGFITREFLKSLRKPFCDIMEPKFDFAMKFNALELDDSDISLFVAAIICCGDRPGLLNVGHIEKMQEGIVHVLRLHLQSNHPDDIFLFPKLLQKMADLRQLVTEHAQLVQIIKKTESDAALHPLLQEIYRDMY
Chain of human Retinoic Acid Receptor beta (RARb), RARB (gene 5915) (P10826 whole entry, looked up, the tested form may be a part): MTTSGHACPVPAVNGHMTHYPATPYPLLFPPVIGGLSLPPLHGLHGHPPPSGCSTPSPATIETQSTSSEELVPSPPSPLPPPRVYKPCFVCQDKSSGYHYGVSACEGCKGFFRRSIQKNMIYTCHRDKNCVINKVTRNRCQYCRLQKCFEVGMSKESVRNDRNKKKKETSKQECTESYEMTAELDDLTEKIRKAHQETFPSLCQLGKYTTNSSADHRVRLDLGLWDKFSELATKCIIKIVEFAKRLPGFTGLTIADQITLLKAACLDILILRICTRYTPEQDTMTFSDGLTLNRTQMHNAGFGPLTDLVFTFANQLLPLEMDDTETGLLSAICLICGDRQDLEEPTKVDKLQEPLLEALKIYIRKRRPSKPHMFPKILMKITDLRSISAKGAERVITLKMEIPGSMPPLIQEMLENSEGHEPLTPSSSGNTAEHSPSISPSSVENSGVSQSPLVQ
Chain of Cellular tumor antigen p53 (Homo sapiens) (P04637 whole entry, looked up): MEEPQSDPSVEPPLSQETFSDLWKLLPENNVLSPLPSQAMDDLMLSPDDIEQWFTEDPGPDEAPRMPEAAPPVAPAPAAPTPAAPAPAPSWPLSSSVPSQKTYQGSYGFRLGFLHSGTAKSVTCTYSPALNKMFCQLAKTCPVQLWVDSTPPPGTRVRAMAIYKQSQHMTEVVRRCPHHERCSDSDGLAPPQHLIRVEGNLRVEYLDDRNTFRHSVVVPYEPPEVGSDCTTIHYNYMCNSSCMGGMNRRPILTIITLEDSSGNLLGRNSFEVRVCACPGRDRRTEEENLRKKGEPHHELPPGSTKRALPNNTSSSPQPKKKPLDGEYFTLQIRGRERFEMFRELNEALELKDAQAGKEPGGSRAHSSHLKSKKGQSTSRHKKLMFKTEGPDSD
Chain of Nuclear receptor subfamily 1 group I member 2 (Homo sapiens) (O75469 whole entry, looked up, the tested form may be a part): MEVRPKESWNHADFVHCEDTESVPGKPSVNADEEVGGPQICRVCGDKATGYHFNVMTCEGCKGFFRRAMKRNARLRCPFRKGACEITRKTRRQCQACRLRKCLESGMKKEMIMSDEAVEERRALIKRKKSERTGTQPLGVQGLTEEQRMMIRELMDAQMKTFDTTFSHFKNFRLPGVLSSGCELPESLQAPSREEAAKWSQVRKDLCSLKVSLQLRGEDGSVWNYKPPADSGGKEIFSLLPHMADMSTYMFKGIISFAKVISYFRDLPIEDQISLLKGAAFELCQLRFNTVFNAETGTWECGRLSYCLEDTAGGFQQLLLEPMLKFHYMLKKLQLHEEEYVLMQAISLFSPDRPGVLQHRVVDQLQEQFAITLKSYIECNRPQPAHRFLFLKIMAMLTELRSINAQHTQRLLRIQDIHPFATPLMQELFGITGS
Chain of Myc proto-oncogene protein (Homo sapiens) (P01106 whole entry, looked up): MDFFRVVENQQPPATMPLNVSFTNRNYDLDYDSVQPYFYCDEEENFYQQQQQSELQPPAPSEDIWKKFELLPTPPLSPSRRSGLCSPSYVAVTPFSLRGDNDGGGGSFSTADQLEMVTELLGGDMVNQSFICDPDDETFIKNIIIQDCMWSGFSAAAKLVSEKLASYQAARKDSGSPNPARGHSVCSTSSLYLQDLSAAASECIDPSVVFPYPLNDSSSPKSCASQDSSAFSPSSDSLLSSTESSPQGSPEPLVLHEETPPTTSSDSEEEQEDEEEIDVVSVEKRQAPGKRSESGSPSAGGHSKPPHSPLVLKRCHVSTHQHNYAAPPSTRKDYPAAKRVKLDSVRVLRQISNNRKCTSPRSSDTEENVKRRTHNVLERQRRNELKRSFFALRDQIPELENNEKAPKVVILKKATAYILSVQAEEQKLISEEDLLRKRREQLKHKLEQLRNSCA
Chain of human Retinoic Acid Receptor gamma (RARg), RARG (gene 5916) (P13631 whole entry, looked up): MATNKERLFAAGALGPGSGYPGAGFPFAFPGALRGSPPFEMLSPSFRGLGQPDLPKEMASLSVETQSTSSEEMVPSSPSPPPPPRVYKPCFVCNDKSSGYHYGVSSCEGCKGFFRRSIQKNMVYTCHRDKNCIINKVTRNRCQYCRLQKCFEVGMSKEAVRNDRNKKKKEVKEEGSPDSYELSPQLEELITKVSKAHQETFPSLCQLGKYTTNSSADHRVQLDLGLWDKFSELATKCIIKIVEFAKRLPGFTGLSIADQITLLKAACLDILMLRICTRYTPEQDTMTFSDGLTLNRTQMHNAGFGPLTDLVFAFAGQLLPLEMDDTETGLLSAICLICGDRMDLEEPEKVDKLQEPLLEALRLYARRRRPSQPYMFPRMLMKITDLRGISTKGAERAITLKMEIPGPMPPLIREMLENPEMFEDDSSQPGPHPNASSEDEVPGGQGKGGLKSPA

CC(=O)OCC=C(C)C
inactive: [1] | [2] | [3] | [4] | [5] | [6] | [7] | [8] | [9]

CCCCCCCCCCCCCC(=O)OC(C)C
inactive: [1] | [2] | [3] | [4] | [5] | [6] | [10] | [8] | [9] | [11]

CC(C)=CCCC(C)=CC#N
inactive: [1] | [2] | [4] | [5] | [6] | [7] | [10] | [12] | [9]

CO[Si](CCCS)(OC)OC
inactive: [1] | [2] | [3] | [4] | [5] | [6] | [13] | [12] | [9]

CC1=CP(=O)(c2ccccc2)CC1 (stereo not given)
inactive: [1] | [2] | [3] | [4] | [5] | [6] | [13] | [8] | [9] | [11]

Cn1ccnc1
inactive: [1] | [2] | [3] | [4] | [5] | [6] | [8]

C=CC(=O)NC(C)(C)C
active: [4] 28 µM
not listed: [2] | [6] | [8] | [10] | [11] | [12] | [13]
inactive: all other assays above

CCc1cccc(C)c1N
not listed: [13] | [14] | [15] | [16] | [17] | [18]
inactive: all other assays above

CC(C)[N+](C)(CCOC(=O)C1c2ccccc2Oc2ccccc21)C(C)C
not listed: [7] | [8] | [10] | [11] | [12]
inactive: all other assays above
